Among the data in PubChem BioAssay (NCI) are growth values, retold here.

SMILES strings stand for the structures. This is part of a sample that, as a whole, favours compounds with a hit. Of some 83,000 tested, about 20% had one in any assay.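 Negative percent growth values reflect cell death: -40 means 40% of the cells present at the start died, and -100 means all died.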 A number with no mark means an inactive call. Calls of active or inactive are those of the source. The calls were made as follows: active = growth percent below 10; inactive = the rest.

What all share (assay): NCI-60 one-dose screen, 48 h (100 = growth as untreated, 0 = no growth, -100 = all killed)
What all share (settings): 10 µM

Test [1] deals with SK-MEL-2 melanoma.
In test [2] the test system is EKVX NSCLC.
Test [3] has as its system SN12C renal.
The test system of test [4] is UO-31 renal.
The subject of test [5] is TK-10 renal.
In test [6] the test system is ACHN renal.
Test [7] has as its system CAKI-1 renal.
Test [8] deals with A498 renal.
The subject of test [9] is MOLT-4 leukemia.
Test [10] has as its system RPMI-8226 leukemia.
The subject of test [11] is OVCAR-5 ovarian.
The test system of test [12] is OVCAR-4 ovarian.
Test [13] relates to SK-OV-3 ovarian.
Test [14] has as its system IGROV1 ovarian.
Test [15] deals with OVCAR-3 ovarian.
Test [16] concerns HS 578T breast.
Test [17] concerns NCI/ADR-RES ovarian.
Test [18] deals with SR leukemia.
The subject of test [19] is OVCAR-8 ovarian.

For `CNC(=O)c1cn(C2CC2)c2cc(N3CCN(C(=O)c4cc(OC)c(OC)c(OC)c4)CC3)c(F)cc2c1=O`, the growth in test [1] was 94.8%; in [2], 91.2%; in [3], 101%; in test [4], 79%; in [5], 92.1%; in test [6], 99.4%. For the same compound, the growth is 90.9% in test [7]; 88.4% in test [8]; 99.7% in [9]; 97.6% in test [10]; 96% in test [11]; 98.6% in test [12]. Also, the growth is 103% in test [13]; 102% in [14]; 106% in test [15]; 101% in [16]; 96.7% in test [17].
As for `COc1ccc(-c2cc(-c3ccccc3)nc(SCCCC(=O)NO)n2)cc1`, the growth in [1] is -7.04% (active); in test [2] it was -23.3% (active); in test [3] it was -8.2% (active); in test [4], -52% (active); in test [5] it was 6.16% (active); in [6], -17.8% (active). The growth in test [7] is -16.4% (active); in test [8], -44.3% (active); in test [9], 4.82% (active); in [18], 12.3%; in test [19] it was 6.59% (active); in [11], 17%. In addition, the growth in [12] is 13.5%; in test [13], -20.5% (active); in test [14], -32.6% (active); in [15], -22.8% (active); in [16] it was 13.8%; in test [17], -40.5% (active).
Take `CNS(=O)(=O)Oc1ccc(-c2ccc3occc3c2)cc1`: the growth in test [1] was 108%; in test [2], 38.6%; in test [3] it was 97.7%; in [4], 90.4%; in test [5], 98.5%; in test [6], 99.5%. The growth in test [7] is 93.3%; in [8], 102%; in [9], 96.2%; in [18], 111%; in test [10] it was 109%; in test [11] it was 88.8%. For the same compound, the growth in test [12] was 98.4%; in [13], 111%; in test [14], 99.8%; in [15] it was 107%; in test [16] it was 110%; in test [17], 102%.
On to `C=CCn1c(SCC(=O)Nc2ccc(C(=O)/C=C/c3ccc(Cl)cc3)cc2)nnc1-c1cc(-c2ccccc2)nc2ccccc12`, for which the growth is 97.2% in test [1]; 79.1% in [2]; 70.8% in test [3]; 35.4% in test [4]; 94.8% in [5]; 82.3% in test [6]. The growth is 61.7% in test [7]; 81.4% in [8]; 12.8% in test [9]; 6.5% (active) in [18]; 90.4% in test [11]; 44.1% in test [12]. Moreover, the growth was 100% in test [13]; -62% (active) in test [14]; 63.7% in test [15]; 86.3% in test [16]; 78.9% in test [17].
As for `COc1cc(C2CC(c3cc(Cl)c(C)cc3O)=NN2c2ccc(S(N)(=O)=O)cc2)cc(OC)c1OC` (stereo not drawn), the growth in test [1] was 37.7%; in test [2] it was 16.9%; in test [3] it was 13.7%; in [4] it was 4.12% (active); in test [5], 15.3%; in test [6], 3.29% (active). In addition, the growth in [7] is 11.4%; in [8] it was 43.3%; in test [10], 11.9%; in test [19], 34.4%; in test [11] it was 19.4%; in [12], 33.1%. Besides, the growth in test [13] was 14.5%; in test [14], 3.35% (active); in [15] it was 20.7%; in [16], 30.3%; in test [17], 3.9% (active).
For the compound `COc1ccc(-c2cc(-c3ccc(Cl)cc3)nc(SCCCC(=O)NO)n2)cc1`, the growth is 0.495% (active) in test [1]; -19.2% (active) in [2]; 2.49% (active) in test [3]; -40.9% (active) in [4]; 13.8% in test [5]; 2.98% (active) in test [6]. The growth in test [7] is -0.0585% (active); in test [8] it was -19% (active); in test [9], 9.27% (active); in [18] it was 22.8%; in [19], 8.07% (active); in test [11], 24.5%. The growth in test [12] is 18.2%; in test [13], 5.99% (active); in test [14] it was 2.96% (active); in test [15], -1.93% (active); in test [16] it was 37.9%; in test [17], -33.6% (active).
With `Cc1[nH]c2ccccc2c1/C=N/Nc1ncnc2sc3c(c12)CCN(CC(=O)OC(C)(C)C)C3`, the growth was 92.6% in test [1]; 134% in [2]; 85.3% in test [3]; 65.5% in [4]; 101% in test [5]; 54.2% in test [6]. In addition, the growth in test [7] is 47.2%; in test [8], 51.8%; in test [9], 46.5%; in [18] it was 23.4%; in test [19] it was 69%; in test [11] it was 130%. The growth in [12] is 104%; in test [13], 108%; in [14], 79.8%; in test [15] it was 83.1%; in test [16], 77.7%; in test [17], 66.1%.
Turning to `COc1cc2nc(SCC(=O)Nc3cc(OC)c(OC)c(OC)c3)n(Cc3ccccc3)c(=O)c2cc1OC`, the growth in test [1] was 45.4%; in test [2], 75.5%; in test [3] it was 69.1%; in test [4], 48.9%; in test [5] it was -12.5% (active); in [6], 66.1%. The growth in test [7] is 84.8%; in test [8], -8.93% (active); in test [19], -4.94% (active); in test [11] it was 93.7%; in test [12] it was 48.1%; in [13] it was 47.4%. For the same compound, the growth in test [14] was 75.5%; in test [15] it was 69.7%; in test [16], 24.9%.
